Laboratory results as given in PubChem BioAssay AID651784 (National Center for Advancing Translational Sciences (NCATS), 2012).
Inconclusive results are not listed. Activity calls are given as the source filed them. Calls come from the whole dose curve; as a rule, active = well fitted inhibition curve with a large enough effect; inconclusive = small, poorly fitted or top-dose-only effect; inactive = no such curve, though single readings can be large or run the other way.

Assay: Acumen qHTS Assay for Inhibitors of the mTORC1 Signaling Pathway in MEF (Tsc2-/-, p53-/-) Cells: Hit Validation;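 note: phospho-rpS6 Ser235/236 immunofluorescence normalized to propidium iodide cell count; nearly all actives have a fitted effect of over 65% in size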;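 for activity change, negative = inhibition: cells exposed to compound for 24 hours; plate controls were DMSO for no effect and 7.5 nM rapamycin control for full effect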
Conditions: Acumen imaging; activity change, negative = inhibition: at 37.3 µM (top of the series)
Potency is the fitted concentration of half-maximal effect.

Row | Structure (SMILES) | activity change, negative = inhibition [%] | Potency
1 | CCOc1cc(C2CC(=O)Nc3cc4c(cc32)OCCO4)ccc1O (configuration not stated) | 3.9 | 
2 | Cc1ccc(C)c(N2CCN(CCCNC(=O)c3nnc(Cc4ccc(F)cc4Cl)o3)CC2)c1 |  | 10.4 µM (active)
3 | CCCCS(=O)(=O)c1oc(-c2ccc(F)cc2)nc1S(=O)(=O)c1ccc(C)cc1 |  | 4.65 µM (active)
4 | Cn1nc(-c2ccc(OCC(=O)Nc3ccccc3)cc2)c2ccccc2c1=O | -11.2 | 
5 | Cc1ccc([C@H]2Nc3ccc(S(=O)(=O)Nc4cccc(Cl)c4C)cc3[C@H]3C=CC[C@H]32)cc1 | 8.84 | 
6 | Nc1nc(Nc2ccccc2F)sc1C(=O)c1ccc(Cl)cc1 | -5.15 | 
7 | CCOc1ccc(NC(=O)CN2C(=O)C(c3ccc(Cl)cc3)=NC2(C)C)cc1 | 17.5 | 
8 | Cc1ccc(NC(=O)COc2ccc(-c3nn(C)c(=O)c4ccccc34)cc2)c(C)c1 | -44.6 | 
9 | CC(C)CCNC(=O)Nc1ccc2c(c1)N(C)C(=O)c1ccccc1S2 | -8.55 | 
10 | O=C(NCC1CCN(Cc2cccc(Cl)c2)CC1)Nc1ccc(F)c(Cl)c1 |  | 9.27 µM (active)
11 | C#CCN1C(=O)C(O)(CC(=O)c2ccc(OC)c(OC)c2)c2cc(Br)ccc21 (configuration not stated) | -24.1 | 
12 | COc1ccc(C(=O)c2sc(Nc3ccccc3)nc2N)cc1 | -4.73 | 
13 | CCOCc1cc(CN2CCN(c3ccccc3OC)CC2)c(O)c2ncccc12 |  | 5.21 µM (active)
14 | Cc1cccc(OCC(O)Cn2c(=N)n(CCN3CCCCC3)c3ccccc32)c1 (configuration not stated) |  | 5.85 µM (active)
15 | COc1ccc(OC)c(Nc2c3c(nc4ccccc24)CCC3)c1 |  | 3.29 µM (active)
16 | CCc1ccc(CN(Cc2ccco2)C(=O)c2cc(-c3ccc(C)c(F)c3)on2)cc1 | -10.4 | 
17 | COc1ccccc1N1CCN(Cc2cc(COC(C)C)c3cccnc3c2O)CC1 |  | 5.21 µM (active)
18 | CCOc1ccccc1NC(=O)N(Cc1ccc(F)cc1)C1CCN(CC)CC1 | -15.8 | 
19 | Cc1ccc(-c2noc(CCC(=O)N(C)c3ccccc3F)n2)cc1 | 5.93 | 

Row | Structure (SMILES) | activity change, negative = inhibition [%] | Potency
20 | CCCCNC(=O)CSc1c2c(nc3ccc(Cl)cc13)CCCC2 | -28.5 | 
21 | O=C(NC1CCN(Cc2ccccc2)CC1)c1ccc(Cn2c(=O)c3ccccc3n(Cc3ccc(F)cc3)c2=O)cc1 |  | 3.69 µM (active)
22 | Cc1ccc(C)c(CN2C(=O)C(=O)c3ccccc32)c1 |  | 1.47 µM (active)
23 | CCOC(=O)c1[nH]c2ccccc2c1NC(=O)c1ccccc1OCC |  | 2.93 µM (active)
24 | CCOC(=O)N1CCN(Cc2nc3cc(NC(=O)c4ccccc4OC)ccc3n2C(C)C)CC1 | -28.8 | 
25 | CCS(=O)(=O)c1oc(-c2ccc(F)cc2)nc1S(=O)(=O)c1ccccc1 |  | 0.369 µM (active)
26 | CCc1ccc(NC(=O)C2CCCN(S(=O)(=O)c3c(C)noc3/C=C/N(C)C)C2)cc1 (configuration not stated) | -73.7 | 
27 | COC(=O)CN1C(=O)C(C)(C)c2cc(S(=O)(=O)Nc3ccc(Br)cc3F)ccc21 |  | 9.27 µM (active)
28 | COc1ccc(NC(=O)CSc2c3c(nc4ccccc24)CCC3)c(OC)c1 | 11.1 | 
29 | CCCCS(=O)(=O)c1oc(-c2cccs2)nc1S(=O)(=O)c1ccc(F)cc1 |  | 3.69 µM (active)
30 | O=C(NCc1ccc(F)cc1)c1ccc2c(Cl)c3c(nc2c1)CCCC3 | 26.5 | 
31 | O=C(COc1ccccc1-c1nc(-c2ccccc2)no1)Nc1cccc([N+](=O)[O-])c1 |  | 1.04 µM (active)
32 | Cc1ccc(Nc2nc(C(N)=O)c(NC(=O)c3ccccc3Br)s2)cc1 |  | 5.85 µM (active)
33 | CCC(C)NC(=O)c1sc2nc(C)c(C(=O)Nc3ccc(C)cc3C)c(-c3ccc(Cl)cc3)c2c1N (configuration not stated) | -10.2 | 
34 | CCN(c1ccccc1)S(=O)(=O)c1ccc(NC(=O)c2nc(S(C)(=O)=O)ncc2Cl)cc1 |  | 4.14 µM (active)
35 | COc1ccc(OCC(O)Cn2c(=N)n(CCN3CCCCC3)c3ccccc32)cc1 (configuration not stated) |  | 16.5 µM (active)
36 | Cc1ccc2nc(-c3cccc(NC(=O)c4cccc5ccccc45)c3)oc2c1 | -72.4 | 
37 | CCOc1cc(CNc2ccc(O)cc2)ccc1OCc1ccc(Cl)cc1 | -17.1 | 
